The record followed here is PubChem BioAssay (EPA / NIEHS).

Test [1] can be described thus: TOX21_p53_BLA_p2_viability: Viability Assessment in the Tox21 HCT-116 p53 Agonism Beta-lactamase Assay, Phase 2 (AID 2283591).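 Also: compound exposure lasted 16 h at 37 °C; actives lower the ATP signal meaning cytotoxicity.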 The procedure, abridged:
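Cytotoxicity readout: CellTiter-Glo ATP luminescence, 30 min at room temperature, after the beta-lactamase read. Cells were HCT116 exposed 16 h at 37C to compounds pin-transferred at 217-fold dilution from DMSO stocks.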

Test [2] in a line: TOX21_p53_BLA_p3_viability: Viability Assessment in the Tox21 HCT-116 p53 Agonism Beta-lactamase Assay, Phase 3 (AID 2283593).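 Also: cells exposed to compound for 16 h before reading.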 The procedure, abridged:
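Cellular ATP was quantified by CellTiter-Glo luminescence, read after 30 min at room temperature. Beforehand, HCT116 cells (4000/well) received compound 5 h post-seeding, 217-fold diluted from DMSO, then incubated 16 h at 37C.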

Test [3] has as its target Cellular tumor antigen p53 (Homo sapiens) (UniProt P04637). The test can be described thus: TOX21_p53_BLA_p3_ratio: Tox21 HCT-116 p53 Agonism Beta-lactamase Assay, Ratio, Phase 3 (AID 2283596). The procedure, abridged:
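Cells were seeded at 4000/well, rested 5 h at 37C, then dosed with DMSO compound solutions (217-fold dilution) for 16 h. CCF4-AM substrate was loaded for 2 h at room temperature, and the 460/530 nm emission ratio was fitted for gain of signal versus DMSO.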

Test [4] is described as follows: TOX21_p53_BLA_p4_viability: Viability Assessment in the Tox21 HCT-116 p53 Agonism Beta-lactamase Assay, Phase 4 (AID 2283597).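 Also: hits lower the luminescence signal meaning cytotoxicity.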 The procedure, abridged: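 Viability is taken as cellular ATP: after 16 h compound exposure of HCT116 cells and a 2 h room-temperature CCF4-AM substrate step, CellTiter-Glo reagent is added and luminescence is measured 30 min later.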
Test [5] addresses Cellular tumor antigen p53 (Homo sapiens) (UniProt P04637). The test can be described thus: TOX21_p53_BLA_p5_ratio: Tox21 HCT-116 p53 Agonism Beta-lactamase Assay, Ratio, Phase 5 (AID 2283599). The procedure, abridged: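 Beta-lactamase reporter ratio (blue 460 nm over green 530 nm, 405 nm excitation) after 2 h CCF4-AM loading, in HCT-116 cells exposed 16 h at 37 C to compounds pinned at 217-fold dilution. Increases relative to DMSO baseline scored.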

A short description of test [6]: TOX21_p53_BLA_p5_viability: Viability Assessment in the Tox21 HCT-116 p53 Agonism Beta-lactamase Assay, Phase 5 (AID 2283600). The procedure, abridged: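 Viability is taken from cellular ATP content, measured by luciferase luminescence in the same wells after the beta-lactamase ratio read. Cells are seeded at 4000 per well and exposed to DMSO-dissolved compounds, diluted 217-fold, for 16 h.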

The target in test [7] is Cellular tumor antigen p53 (Homo sapiens) (UniProt P04637). Put plainly: TOX21_p53_BLA_p4_ratio: Tox21 HCT-116 p53 Agonism Beta-lactamase Assay, Ratio, Phase 4 (AID 2283601). The procedure, abridged:
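Signal is the blue/green (460nm/530nm) ratio of cleaved versus uncleaved CCF4-AM substrate, read after 2 h substrate loading. Cells were HCT116 carrying the p53-responsive beta-lactamase reporter, dosed 16 h at 37C, 5% CO2; CellTiter-Glo measured in parallel.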

Test [8] addresses T1, Thyroid hormone receptor alpha (Rattus norvegicus) + Thyroid hormone receptor beta (Rattus norvegicus) (UniProt P18113+P63059). Put plainly: TOX21_TR_LUC_GH3_Agonist_Followup: Tox21 GH3 Thyroid Hormone Receptor Agonism Luciferase Follow-Up Assay (AID 2283939). The procedure, abridged: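 Agonist-mode confirmatory run: 15 concentrations (5 nM to 92 uM final) on GH3 rat pituitary cells, 24 h at 37C/5% CO2, T3 as positive control. Luminescence read with ONE-Glo after 30 min.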

The target in test [9] is THRA (gene 7067) (UniProt P10827). The test can be described thus: TOX21_TRA_COA_Agonist_Followup_ratio: Tox21 Thyroid Hormone Receptor alpha Agonism through Coactivator Recruitment Follow-Up Assay, Ratio (AID 2283948; active = hit-call score of the fitted dose curve at least 0.9, where 1 is the maximum; inactive = score below 0.9). The procedure, abridged:
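First, compound was incubated with 2.5 nM GST-TRα LBD in 0.10% BSA. Next, 200 nM fluorescein-SRC-2 and 2 nM Tb-anti-GST antibody were added. Finally, the 520:495 nm ratio was normalized to DMSO and T3 controls.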

The target in test [10] is THRB (gene 7068) (UniProt P10828). Put plainly: TOX21_TRB_BLA_Agonist_Followup_ratio: Tox21 Thyroid Hormone Receptor beta Agonism Beta-lactamase (BLA) Follow-Up Assay, Ratio (AID 2283954). A digest of the protocol: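 Agonist mode: compounds (11-point, triplicate) incubated 18 h with HEK293T cells carrying GAL4-DBD/human TRβ-LBD and UAS-β-lactamase. Blue/green (460/530 nm) FRET ratio read after 2 h CCF4-AM loading; CellTiter-Glo viability run in the same plates.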

Test [11] shares this target. Put plainly: TOX21_TRB_COA_Agonist_Followup_ratio: Tox21 Thyroid Hormone Receptor beta Agonism through Coactivator Recruitment Follow-Up Assay, Ratio (AID 2283963; active = hit-call score of the fitted dose curve at least 0.9, where 1 is the maximum; inactive = score below 0.9). A digest of the protocol:
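Signal is the 520/495 nm emission ratio (excitation 340 nm), scaled between DMSO-only wells as 0% and T3 wells as 100%. It reflects fluorescein-labeled SRC-2 peptide recruitment to GST-TRβ ligand-binding domain detected via terbium anti-GST antibody.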

Test [12] addresses Retinoic acid receptor RXR-alpha (Homo sapiens) (UniProt P19793). Put plainly: TOX21_TR_RXR_BLA_Agonist_Followup_ratio: Tox21 Thyroid Hormone Receptor beta Retinoid X Receptor alpha (RXRa) Agonism Beta-lactamase (BLA) Follow-Up Assay, Ratio (AID 2283968). A digest of the protocol: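 Read-out: blue/green (460:530 nm) FRET ratio from cleaved vs uncleaved CCF4 substrate, fitted for gain of signal relative to DMSO. Cells: HEK293T with RXRa-UAS-bla reporter; 16 h compound exposure, 11 concentrations, triplicate.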

Test [13] can be described thus: TOX21_TR_RXR_BLA_Agonist_Followup_viability: Viability Assessment in the Tox21 Thyroid Hormone Receptor beta Retinoid X Receptor alpha (RXRa) Agonism Beta-lactamase (BLA) Follow-Up Assay (AID 2283970). The procedure, abridged:
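CellTiter-Glo ATP quantitation as viability read-out in RXRa-bla HEK293T cells (2,500/well, charcoal-stripped 2% FBS medium), 16h compound incubation at 37C. Loss of signal versus DMSO taken as cytotoxicity, analyzed by bidirectional curve fitting.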

Test [14] is described as follows: CCTE_Harrill_HTTr_Viability_MCF7: CCTE's 6-hour Cell Viability Assessment for the High-Throughput Transcriptomics (HTTr) Platform, in MCF-7 cells cultured in DMEM + 10% fetal bovine serum, Harrill Lab (AID 2284010; active = hit-call score of the fitted dose curve at least 0.9, where 1 is the maximum; inactive = score below 0.9). A digest of the protocol: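 PI exclusion, high-content imaging; 8-pt dilution series, 6 h exposure; bidirectional fit vs DMSO (neg. ctrl/baseline); gain of signal = loss of membrane integrity.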

Test [15] in a line: CCTE_Harrill_HTTr_Apoptosis_MCF7: CCTE's 6-hour Apoptosis Assessment for the High-Throughput Transcriptomics (HTTr) Platform, in MCF-7 cells cultured in DMEM + 10% fetal bovine serum, Harrill Lab (AID 2284011; active = hit-call score of the fitted dose curve at least 0.9, where 1 is the maximum; inactive = score below 0.9). The procedure, abridged:
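Cells are dosed with test chemicals at eight concentrations and imaged 6 hours later for caspase-3/7 activity using a green fluorogenic detection reagent. Activity is fitted in both directions against DMSO controls.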

Test [16] deals with T1, Thyroid hormone receptor alpha (Rattus norvegicus) + Thyroid hormone receptor beta (Rattus norvegicus). Put plainly: TOX21_TR_LUC_GH3_Antagonist_Followup: Tox21 GH3 Thyroid Hormone Receptor Antagonism Luciferase Follow-Up Assay (AID 2283942). A digest of the protocol:
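Loss of T3-driven (1.0 nM final) reporter activity in GH3 cells was read by ONE-Glo luminescence after 24 h incubation at 37C; 15-point compound series spanned 92 uM to 5nM final, 1,500 cells/well.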

The target of test [17] is THRA (gene 7067) (UniProt P10827). The test can be described thus: TOX21_TRA_COA_Antagonist_Followup_ratio: Tox21 Thyroid Hormone Receptor alpha Antagonism through Coactivator Recruitment Follow-Up Assay, Ratio (AID 2283953). The procedure, abridged:
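We measured antagonism of T3-type coactivator recruitment using a TR-FRET ratio (emission 520 and 495 nm) between a Tb-labelled anti-GST antibody on TRα LBD (2.5 nM) and SRC-2 peptide (200 nM). Activity was scaled between DMSO and T3 wells.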

Test [18] in a line: TOX21_TRB_BLA_Antagonist_Followup_viability: Viability Assessment in the Tox21 Thyroid Hormone Receptor beta Antagonism Beta-lactamase (BLA) Follow-Up Assay (AID 2283961). A digest of the protocol:
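Cytotoxicity is measured in parallel with the antagonist-mode TRβ beta-lactamase screen, using ATP-coupled luciferase luminescence. Engineered HEK293T cells are treated for 18 h with 11-point compound series in triplicate.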

Test [19] addresses THRB (gene 7068) (UniProt P10828). The test can be described thus: TOX21_TRB_COA_Antagonist_Followup_ratio: Tox21 Thyroid Hormone Receptor beta Antagonism through Coactivator Recruitment Follow-Up Assay, Ratio (AID 2283967). A digest of the protocol: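 Coactivator recruitment to the GST-tagged TRb ligand-binding domain (5.0 nM) was read as the 520/495 nm TR-FRET ratio, using 200 nM fluorescein SRC-2 peptide and 2 nM terbium anti-GST. Scaled between DMSO and T3 wells; loss of signal fitted.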

Test [20] concerns the target Retinoic acid receptor RXR-alpha (Homo sapiens) (UniProt P19793). Put plainly: TOX21_TR_RXR_BLA_Antagonist_Followup_ratio: Tox21 Thyroid Hormone Receptor beta Retinoid X Receptor alpha (RXRa) Antagonism Beta-lactamase (BLA) Follow-Up Assay, Ratio (AID 2283972). A digest of the protocol: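 Antagonist mode used GAL4 UAS-driven beta-lactamase in HEK293T cells expressing RXRa, treated for 16 h with compound concentration series. Activity was taken from the blue/green (460:530 nm) ratio of cleaved to uncleaved substrate.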

Records with an inconclusive call do not appear. Calls of active or inactive are those of the source. The calls were made as follows, unless noted: active = hit-call score of the fitted dose curve at least 0.9, where 1 is the maximum; inconclusive = response in the unintended direction; inactive = score below 0.9.

Chain of Cellular tumor antigen p53 (Homo sapiens) (P04637 whole entry, looked up): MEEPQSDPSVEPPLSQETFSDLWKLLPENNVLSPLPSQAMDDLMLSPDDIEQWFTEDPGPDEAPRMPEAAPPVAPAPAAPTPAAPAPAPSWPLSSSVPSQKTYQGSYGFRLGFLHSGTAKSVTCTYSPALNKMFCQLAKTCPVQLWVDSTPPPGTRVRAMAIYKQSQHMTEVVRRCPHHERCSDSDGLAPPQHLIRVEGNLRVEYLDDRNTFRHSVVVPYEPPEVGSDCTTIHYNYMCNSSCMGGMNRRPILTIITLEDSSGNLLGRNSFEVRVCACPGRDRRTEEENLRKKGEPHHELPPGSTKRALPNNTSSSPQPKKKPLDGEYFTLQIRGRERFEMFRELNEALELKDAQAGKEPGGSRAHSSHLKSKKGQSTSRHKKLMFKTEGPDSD
Chain of THRB (gene 7068) (P10828 whole entry, looked up, the tested form may be a part): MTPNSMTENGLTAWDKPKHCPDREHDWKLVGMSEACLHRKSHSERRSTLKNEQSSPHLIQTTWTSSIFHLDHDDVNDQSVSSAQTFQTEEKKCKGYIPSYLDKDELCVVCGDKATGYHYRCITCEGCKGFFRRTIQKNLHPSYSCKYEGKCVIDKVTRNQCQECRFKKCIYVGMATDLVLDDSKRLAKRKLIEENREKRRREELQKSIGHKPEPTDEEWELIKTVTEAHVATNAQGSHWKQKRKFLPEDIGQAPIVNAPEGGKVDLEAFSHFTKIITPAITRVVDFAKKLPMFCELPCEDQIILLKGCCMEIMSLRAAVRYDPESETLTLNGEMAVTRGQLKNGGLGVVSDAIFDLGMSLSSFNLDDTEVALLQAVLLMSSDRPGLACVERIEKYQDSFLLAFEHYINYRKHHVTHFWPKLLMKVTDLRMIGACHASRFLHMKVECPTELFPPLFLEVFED
Chain of THRA (gene 7067) (P10827 whole entry, looked up, the tested form may be a part): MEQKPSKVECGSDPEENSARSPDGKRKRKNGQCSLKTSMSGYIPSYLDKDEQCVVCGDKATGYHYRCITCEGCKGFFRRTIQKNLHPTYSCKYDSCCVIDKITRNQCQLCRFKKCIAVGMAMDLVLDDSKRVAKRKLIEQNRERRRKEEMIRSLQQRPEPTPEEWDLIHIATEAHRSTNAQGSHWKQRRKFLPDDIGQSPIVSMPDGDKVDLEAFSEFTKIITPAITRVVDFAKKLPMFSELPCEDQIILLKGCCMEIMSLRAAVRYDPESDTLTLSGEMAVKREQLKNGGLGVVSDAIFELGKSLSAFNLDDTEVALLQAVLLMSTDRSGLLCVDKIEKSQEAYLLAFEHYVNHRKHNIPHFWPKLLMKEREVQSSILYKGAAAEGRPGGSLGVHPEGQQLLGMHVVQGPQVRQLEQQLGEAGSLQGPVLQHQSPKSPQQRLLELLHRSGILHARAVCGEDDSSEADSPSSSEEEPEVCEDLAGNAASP
Chain of Retinoic acid receptor RXR-alpha (Homo sapiens) (P19793 whole entry, looked up, the tested form may be a part): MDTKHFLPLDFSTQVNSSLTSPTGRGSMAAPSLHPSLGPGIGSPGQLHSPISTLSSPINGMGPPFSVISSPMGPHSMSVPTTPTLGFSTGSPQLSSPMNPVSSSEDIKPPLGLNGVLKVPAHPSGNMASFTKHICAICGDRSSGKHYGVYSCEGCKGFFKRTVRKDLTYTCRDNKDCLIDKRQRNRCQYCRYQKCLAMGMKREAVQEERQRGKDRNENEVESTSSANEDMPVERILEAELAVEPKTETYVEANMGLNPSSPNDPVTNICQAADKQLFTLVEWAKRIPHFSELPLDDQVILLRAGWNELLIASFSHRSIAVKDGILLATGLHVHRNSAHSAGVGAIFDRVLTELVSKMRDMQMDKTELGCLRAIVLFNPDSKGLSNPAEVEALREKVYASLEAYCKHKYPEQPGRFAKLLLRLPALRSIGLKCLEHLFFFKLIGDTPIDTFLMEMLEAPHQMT
T1 sequence (P63059 whole entry, looked up): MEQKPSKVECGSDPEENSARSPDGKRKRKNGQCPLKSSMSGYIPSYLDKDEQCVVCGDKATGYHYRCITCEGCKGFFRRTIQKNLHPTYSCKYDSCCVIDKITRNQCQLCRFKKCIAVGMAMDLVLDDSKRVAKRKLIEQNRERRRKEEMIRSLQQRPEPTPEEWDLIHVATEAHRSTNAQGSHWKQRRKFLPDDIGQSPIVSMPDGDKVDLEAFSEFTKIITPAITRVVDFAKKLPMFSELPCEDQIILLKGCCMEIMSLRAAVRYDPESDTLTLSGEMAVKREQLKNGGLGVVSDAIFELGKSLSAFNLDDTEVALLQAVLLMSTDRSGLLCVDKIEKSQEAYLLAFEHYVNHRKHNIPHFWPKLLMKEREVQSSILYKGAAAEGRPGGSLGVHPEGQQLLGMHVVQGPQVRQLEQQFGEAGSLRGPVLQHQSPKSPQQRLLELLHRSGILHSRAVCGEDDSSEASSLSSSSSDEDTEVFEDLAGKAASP
T1 sequence (P18113 whole entry, looked up): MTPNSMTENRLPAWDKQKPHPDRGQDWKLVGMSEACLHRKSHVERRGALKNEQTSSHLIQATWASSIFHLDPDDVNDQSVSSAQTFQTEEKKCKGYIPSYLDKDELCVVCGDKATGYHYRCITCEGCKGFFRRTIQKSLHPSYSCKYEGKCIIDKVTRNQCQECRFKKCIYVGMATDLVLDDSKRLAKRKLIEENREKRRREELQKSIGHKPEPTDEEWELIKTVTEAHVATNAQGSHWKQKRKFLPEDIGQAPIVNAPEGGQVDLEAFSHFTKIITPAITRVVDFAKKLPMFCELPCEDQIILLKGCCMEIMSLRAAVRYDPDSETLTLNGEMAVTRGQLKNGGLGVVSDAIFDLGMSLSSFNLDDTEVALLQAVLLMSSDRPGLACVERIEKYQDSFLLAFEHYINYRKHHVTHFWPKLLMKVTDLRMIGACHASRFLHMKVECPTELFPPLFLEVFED

Turning to `O=C(Cl)CCl`, the call in test [1], in test [2], in [3], in test [4], in test [5] and in test [6] was inactive. Also, the outcome in [7] was inactive.
For `COc1ccc(OC)c([C@@H](O)[C@H](C)N)c1`, the result (in test [1]; in test [2]; in [3]; in test [6]; with THRA (gene 7067) [9]; with THRB (gene 7068) [10]) was inactive. In addition, the result (in the test with THRB (gene 7068) [11]; in [12]; in test [13]) was inactive. Besides, in test [8], the AC50 is 14.9 µM (active).
On to `N=C(N)[Se]`, for which the result in test [1], in test [2], in test [3], in test [5], in test [6] and in test [7] was inactive.
As to `CCOP(=S)(OCC)Oc1cc(-c2ccccc2)on1`, the result in test [1], in [2], in test [4] and in test [5] was inactive.
Turning to `CCC[CH2][Sn]([CH2]CCC)([O]C(C)=O)[O]C(C)=O`, the result in test [1], in test [5] and in test [7] was inactive. The AC50 in [2] is 17.7 µM (active); in test [3], 32.2 µM (active).
Take `Clc1c(Cl)c(Cl)c(Cl)c(Cl)c1Cl`: the result in [1], in test [2], in [4], in test [6] and in test [7] was inactive.
Regarding `BrC(Br)C(Br)(Br)Br`, the call in [1], in [2], in test [3], in [4], in test [5] and in [6] was inactive. The result in test [7] was inactive.
Take `CCN(CC)C(=O)N[C@H]1C[C@@H]2c3cccc4[nH]cc(c34)C[C@H]2N(C)C1`: the outcome in test [1], in [2], in test [3], in test [4] and in [6] was inactive.
On to `CCCCc1c(C)nc(NCC)[nH]c1=O`, for which the result in test [1], in [2], in test [3], in [4], in test [5] and in test [6] was inactive. In addition, the result in test [14] and in test [15] was inactive.
For `CCN(CC)CCO[C@H]1CC[C@@]2(C)C(=CC[C@@H]3[C@@H]2CC[C@]2(C)C(=O)CC[C@@H]32)C1`, the molecule was called inactive in test [1], in [2], in test [3], in test [4], in test [5] and in test [6]. The result (in [7]; in test [16]; with THRA (gene 7067) [17]; in test [18]; with THRB (gene 7068) [19]; in [20]) was inactive.
In the case of `O=Cc1ccccc1`, the call in [1], in test [2], in test [4], in test [5], in [6] and in test [7] was inactive.
As for `CC(C)C(Nc1ccc(C(F)(F)F)cc1Cl)C(=O)OC(C#N)c1cccc(Oc2ccccc2)c1` (stereo unspecified), the outcome in test [1], in [2], in test [5] and in [7] was inactive. Further, in [3], the AC50 is 87.3 µM (active).
Turning to `NNC(=O)c1ccccc1`, the result in [1], in test [2], in test [3], in test [5], in [6] and in test [7] was inactive.

The AC50 is the midpoint of the concentration-response curve, whichever way the signal moves.
